Among the data in PubChem BioAssay AID588351 (The Scripps Research Institute Molecular Screening Center, 2011) are activation values, retold here.

Each structure is given as a SMILES string. Out of some 1,900 compounds screened, about 1,600 (84%) were called active. So high a share suggests a set chosen from earlier hits. A selection follows. Unmarked numbers belong to inactive results.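 Rule for the calls: active = mean activation above a set limit taken from the primary screen (cut at about 8% in these data); inactive = the rest.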

This assay can be described thus: FXN GAA850 promoter activators in reporter cells, confirmation, cell-based, luminescence, HEK293 lucGAA850, triplicate (AID 588351).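 Note: 0% = DMSO wells and 100% = 10 µM SAHA wells.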 Conditions: HEK293 lucGAA850 FXN promoter luciferase reporter, 24 h; at 6 µM; stronger effect = higher value; 100% = activation by SAHA. (In a reporter assay the amount or activity of a reporter protein is the signal.)
Consider `CC1(C(=O)NCc2cccc3ccccc23)CCN1Cc1ccc(-c2ccccc2)o1` (centres undefined), for which the activation was 11.9% (active).
Next, `COc1ccc(-n2cc(-c3ccccc3)c3c(=S)nc[nH]c32)cc1`: 11% (active); `COc1ccc(-c2nnc(SCC(=O)c3cccs3)o2)c(OC)c1`: 26.2% (active); `N#CC1=C(SCc2ccc(C#N)cc2)N=C(N)C(c2nc(-c3ccccc3)cs2)C12CCCCC2` (centres undefined): 17.6% (active).
Under `CC(C)c1ccc(NS(=O)(=O)c2cn(C)c(=O)n(C)c2=O)cc1` stands 5.44%.
Regarding `Cc1cc(C(=O)N/N=C\C(Br)=C\c2ccccc2)c(C)o1`, the activation is 26.2% (active).
On to `Cc1ccc2cc(/C=N/Nc3ccc(C(=O)O)cc3)c(Cl)nc2c1`, for which the activation was 44.5% (active).
Take `Cc1ccc(C2Nc3cccc4cccc(c34)N2)cc1`: the activation was 12.4% (active).
Next, `Cc1ccccc1Nc1c([N+](=O)[O-])ccc2nonc12`: 17% (active).
Next, `C=C1c2c(Cl)ccc(O)c2C(O)=C2C(=O)[C@]3(O)C(O)=C(C(N)=O)C(=O)[C@@H](N(C)C)[C@@H]3[C@@H](O)C12` (some centres undefined): 15.5% (active).
Take `CC(C)CCC(C)NC(=O)c1ccc2nccnc2c1` (centres undefined): the activation is 25.6% (active).
Under `COc1cccc(Nc2nc(N)c([N+](=O)[O-])c(NCc3ccco3)n2)c1` stands 22.8% (active); under `CCc1ccc(N(C(=O)c2csnn2)C(C(=O)NC2CCCCC2)c2ccncc2)cc1` (centres undefined), 12.1% (active).
Next, `O=C(N/N=C/C=C/c1ccco1)c1cccs1`: 31.4% (active); `O=C(COc1ccc(Cl)cc1Cl)NCCCNC(=O)c1cnccn1`: 7.43%; `N#Cc1c(N)nc2c3c(sc(=N)c2c1N)NC(=O)CC3c1ccccc1Cl` (centres undefined): 24.2% (active).
As for `CN(C)S(=O)(=O)c1ccc2oc(SCC(=O)Nc3ccccc3F)nc2c1`, the activation was 44.6% (active).
For the compound `O=C(NC1CCCC1)c1cc(-c2ccccc2)on1`, the activation was 67.8% (active).
`CCCCCOc1ccc(CSC2=NCCN2)cc1[N+](=O)[O-]`: the activation was 38.6% (active).
Turning to `CN(C)[C@@H]1C(=O)C(C(N)=O)=C(O)[C@@]2(O)C(=O)C3=C(O)c4c(O)ccc(Cl)c4[C@@H](O)[C@H]3C[C@@H]12`, the activation is 15.3% (active).
Under `CCC(=O)NC(=Nc1nc2ccccc2s1)NC(=O)CC` stands 38.4% (active); under `Cc1c(-c2ccccc2)nc(N)c(C#N)c1-c1cccs1`, 14.5% (active); under `CC[C@@]12C(=O)N(c3ccccc3)C(=O)N1[C@H](c1ccc(Br)cc1)[C@@H]1C(=O)N(C(C)(C)C)C(=O)[C@@H]12`, 11.1% (active).
Under `CC1CCc2sc3nc(N4CCN(CCO)CC4)n4ncnc4c3c2C1` (centres undefined) stands 21.9% (active); under `Cc1ccc(C(=O)NNc2ncnc3ccccc23)cc1`, 25.9% (active); under `CC(C)(C)c1ccc(C(=O)NCc2ccco2)cc1`, 44.1% (active).
Take `c1ccc(-c2cc(-c3ccccc3)[nH]n2)cc1`: the activation is 43% (active).
Under `COc1ccc(C2Nc3ccccc3C(=O)N2c2ccc(Cl)cc2)cc1Cn1cc([N+](=O)[O-])cn1` (centres undefined) stands 26.8% (active); under `O=c1[nH]cnc2c1c(-c1ccccc1)cn2-c1ccc(F)cc1`, 9.89% (active); under `Cc1ccc(-c2c3c(=O)n(C)c(=O)n(C)c3cn2-n2cnnc2)cc1`, 19% (active).
Under `Cc1cc(=O)oc(C)c1C(=O)NCc1ccc(F)cc1` stands 4.06%; under `Fc1ccc2nc(N3CCCCC3)sc2c1`, 27.8% (active).
Turning to `CCOc1ccc(Nc2oc(Cc3ccccc3)nc2C#N)cc1`, the activation is 32.1% (active).
Under `O=C1N=C(N2CCCC2)S/C1=C\c1cccc(Br)c1` stands 20.9% (active).
Next, `Fc1ccccc1/C=N/Nc1cc(N2CCCCC2)ncn1`: 43.1% (active); `COc1ccccc1N1CCN(C(=O)c2cc(-c3ccc(Br)cc3)on2)CC1`: 2.35%.
Consider `C[C@@]12C(=O)N(c3cccc(Br)c3)C(=O)N1[C@H](c1ccc(Cl)cc1)[C@@H]1C(=O)N(C3CCCCC3)C(=O)[C@@H]12`, for which the activation is 5.12%.
Next, `COc1ccc(Cl)cc1NC(=O)CN(C)C(=O)CCCc1c[nH]c2ccccc12`: 9.95% (active).
As for `COc1ccc(/C=C/C(=O)Nc2ccc(C34CC5CC(CC(O)(C5)C3)C4)cc2)cc1OC`, the activation was 44.5% (active).
As for `CCOc1ccc(N2C(=O)CC(N(CCc3ccc(OC)c(OC)c3)C(=S)Nc3ccccc3)C2=O)cc1` (centres undefined), the activation was 9.64% (active).
Turning to `CC(C)(C)C(=O)c1cnc(Nc2ccccc2)s1`, the activation was 49.2% (active).
Under `COc1cc(C#Cc2ccc3cc(CCCO)oc(=O)c3c2)cc(OC)c1` stands 44.9% (active); under `O=C(Nc1nnc(S(=O)(=O)N2CCCCCC2)s1)c1cccc(Br)c1`, 16.8% (active).
Next, `CC1(Cc2cccc(C#N)c2)C(=O)Nc2ccc(-c3cccc(C(F)(F)F)c3)cc21` (centres undefined): 10.7% (active); `CC(C)c1cc(C(=O)N/N=C/C(Br)=C/c2ccccc2)n[nH]1`: 15.8% (active).
Regarding `COc1cc(/C=N/Nc2nc3ccccc3s2)ccc1O`, the activation is 34.8% (active).
Take `O=C(CN(c1cc(C(F)(F)F)ccc1Cl)S(=O)(=O)c1ccccc1)NCc1cccnc1`: the activation is 8.52% (active).
As to `Cc1ccc(-c2nc3ccccc3[nH]c2=O)cc1`, the activation was 29.2% (active).
Under `CCOC(=O)c1cc2cc(C)ccc2[nH]1` stands 29.5% (active); under `Nc1ccc(C(=O)Nc2ccccc2N)cc1`, 55.7% (active); under `COc1ccc(N(CCC#N)S(=O)(=O)c2ccc(Cl)cc2)cc1`, 3.78%.
In the case of `CCN(C[C@H]1N[C@@](CC)(C(=O)OC)[C@H]2C(=O)N(Cc3ccccc3)C(=O)[C@@H]12)S(=O)(=O)c1ccc(C(F)(F)F)cc1`, the activation was 10.5% (active).
As to `Cc1nc(-c2ccc(F)cc2)c(CC(=O)Nc2cc(S(=O)(=O)N3CCCCC3)ccc2C)s1`, the activation is 6.94%.
Next, `O=C1[C@H]2[C@@H](c3ccc(F)cc3)N3C(=O)N(c4ccc(C(F)(F)F)cc4)C(=O)[C@@]3(Cc3ccccc3)[C@H]2C(=O)N1C1CCCCC1`: 16.2% (active); `COc1ccc2[nH]c(=O)c(CN(Cc3nnnn3CCc3ccccc3)CC3CCCO3)cc2c1` (centres undefined): 5.82%; `Cn1c(CCN2CCCCCC2)nc2cc(NC(=O)Nc3ccccc3)ccc21`: 32.6% (active).
Take `O=C(CSc1cccc2cccnc12)N/N=C/c1cccnc1`: the activation was 10.9% (active).
In the case of `CSc1nc(N)c(C#N)c(-c2ccccc2Cl)c1C#N`, the activation is 21.1% (active).
Consider `CCC1(CC)Cc2ccccc2-c2nc(CCl)[nH]c(=O)c21`, for which the activation was 1.84%.
